This note sets out measurements from PubChem BioAssay (EPA / NIEHS).

Records with an inconclusive call do not appear. Activity calls are given as the source filed them. How the source made its calls: active means hit-call score of the fitted dose curve at least 0.9, where 1 is the maximum; inconclusive means response in the unintended direction; inactive means score below 0.9.

human Thyroid hormone Receptor alpha (TRa), THRA (gene 7067), sequence (P10827 whole entry, looked up, the tested form may be a part): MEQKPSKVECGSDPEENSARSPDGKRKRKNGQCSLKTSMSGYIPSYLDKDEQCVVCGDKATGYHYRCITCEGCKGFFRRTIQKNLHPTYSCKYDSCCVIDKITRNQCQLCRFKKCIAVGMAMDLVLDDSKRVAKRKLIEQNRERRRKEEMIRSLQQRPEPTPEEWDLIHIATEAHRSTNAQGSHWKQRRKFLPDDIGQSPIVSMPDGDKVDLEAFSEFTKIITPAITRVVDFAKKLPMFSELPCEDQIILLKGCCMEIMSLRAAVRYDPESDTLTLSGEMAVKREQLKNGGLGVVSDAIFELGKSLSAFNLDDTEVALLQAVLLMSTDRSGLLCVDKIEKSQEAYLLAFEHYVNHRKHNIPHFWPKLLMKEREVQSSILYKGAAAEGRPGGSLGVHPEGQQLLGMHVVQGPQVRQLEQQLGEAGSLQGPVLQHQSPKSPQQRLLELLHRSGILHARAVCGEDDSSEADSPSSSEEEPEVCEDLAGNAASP
frog Thyroid hormone Receptor alpha (TRa), thra-a (gene 397942), sequence (P15204 whole entry, looked up, the tested form may be a part): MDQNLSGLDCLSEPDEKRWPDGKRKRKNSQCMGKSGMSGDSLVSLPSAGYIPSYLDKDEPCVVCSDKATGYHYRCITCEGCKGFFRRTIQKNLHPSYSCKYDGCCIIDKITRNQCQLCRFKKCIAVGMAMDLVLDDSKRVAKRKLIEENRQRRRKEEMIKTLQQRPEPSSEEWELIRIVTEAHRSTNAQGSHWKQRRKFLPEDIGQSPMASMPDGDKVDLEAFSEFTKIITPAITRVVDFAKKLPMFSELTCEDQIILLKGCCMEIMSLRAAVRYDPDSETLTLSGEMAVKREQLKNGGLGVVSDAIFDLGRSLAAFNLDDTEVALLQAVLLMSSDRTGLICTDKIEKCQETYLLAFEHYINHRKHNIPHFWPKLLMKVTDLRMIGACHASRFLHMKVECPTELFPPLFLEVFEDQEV

One experiment has as its target frog Thyroid hormone Receptor alpha (TRa), thra-a (gene 397942) (UniProt P15204). Briefly: ATG_frTRa_XSP1: Attagene TRANS-FACTORIAL Multi-Species (XSP1) HepG2 Assay for frog Thyroid hormone Receptor alpha (TRa) (AID 2283804). Summed up:
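HepG2 cells transiently transfected with frog TRa-GAL4 chimeric reporter units, dosed 24 hr with 3 nM 6-alpha-fluorotestosterone present; reporter mRNA quantified by RT-PCR, fluorescent labelling and capillary electrophoresis, gain of signal versus DMSO.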
In the case of `CON(C)C(=O)Nc1ccc(Cl)c(Cl)c1`, the result was inactive.

Usually AC50 stands for the concentration giving half of the maximal activity seen. As to `CCCN(CCC)c1c([N+](=O)[O-])cc(S(N)(=O)=O)cc1[N+](=O)[O-]`, the AC50 was 8.93 µM (active).

As for `C=CC1(C)OC(=O)N(c2cc(Cl)cc(Cl)c2)C1=O` (configuration not stated), the result was inactive.

For the compound `CCCCNC(=O)OCC#CI`, the compound was called inactive.

Turning to `CC(C)(C)c1ccc(CSc2cnn(C(C)(C)C)c(=O)c2Cl)cc1`, the AC50 was 0.148 µM (active).

For `CC(C)Oc1cc(-n2nc(C(C)(C)C)oc2=O)c(Cl)cc1Cl`, the AC50 is 61.6 µM (active).

In the case of `CCCCC(CC)COC(=O)c1ccccc1C(=O)OCC(CC)CCCC` (configuration not stated), the compound was classed as inactive.

On to `CO/C=C(/C(=O)OC)c1ccccc1Oc1cc(Oc2ccccc2C#N)ncn1`, for which the call was inactive.

As to `COC(=O)N(OC)c1ccccc1COc1ccn(-c2ccc(Cl)cc2)n1`, the outcome was inactive.

On to `CCCC1COC(Cn2cncn2)(c2ccc(Cl)cc2Cl)O1` (configuration not stated), for which the outcome was inactive.

A further experiment concerns the target human Thyroid hormone Receptor alpha (TRa), THRA (gene 7067) (UniProt P10827). Briefly: ATG_hTRa_XSP1: Attagene TRANS-FACTORIAL Multi-Species (XSP1) HepG2 Assay for human Thyroid hormone Receptor alpha (TRa) (AID 2283805). Summed up:
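HepG2 cells transiently transfected with GAL4-UAS reporter units expressing chimeric NR-Gal4 proteins, dosed 24 hours with 3 nM 6-alpha-fluorotestosterone present. Reporter mRNA measured by RT-PCR and capillary electrophoresis; gain of signal fitted versus DMSO.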
With `CON(C)C(=O)Nc1ccc(Cl)c(Cl)c1`, the outcome was inactive.

For the compound `CCCN(CCC)c1c([N+](=O)[O-])cc(S(N)(=O)=O)cc1[N+](=O)[O-]`, the AC50 was 8.28 µM (active).

For `C=CC1(C)OC(=O)N(c2cc(Cl)cc(Cl)c2)C1=O` (configuration not stated), the compound was classed as inactive.

On to `CCCCNC(=O)OCC#CI`, for which the result was inactive.

Turning to `COc1ccc(C(c2ccc(OC)cc2)C(Cl)(Cl)Cl)cc1`, the compound was called inactive.

As to `CCCCC(CC)COC(=O)c1ccccc1C(=O)OCC(CC)CCCC` (configuration not stated), the AC50 is 46.3 µM (active).

In the case of `CO/C=C(/C(=O)OC)c1ccccc1Oc1cc(Oc2ccccc2C#N)ncn1`, the result was inactive.

For `C#CCOS(=O)OC1CCCCC1Oc1ccc(C(C)(C)C)cc1` (configuration not stated), the outcome was inactive.

`COC(=O)N(OC)c1ccccc1COc1ccn(-c2ccc(Cl)cc2)n1`: the AC50 is 1.51 µM (active).

The subject of the next experiment is turtle Thyroid Hormone Receptor, alpha (TRa), gene 101949057. Description: ATG_trTRa_XSP1: Attagene TRANS-FACTORIAL Multi-Species (XSP1) HepG2 Assay for turtle Thyroid Hormone Receptor, alpha (TRa) (AID 2283806). Summed up:
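HepG2 cells transiently transfected with GAL4-UAS reporter units and chimeric receptor-Gal4 constructs, with 3 nM 6-alpha-fluorotestosterone present. Reporter mRNA was quantified 24 h after dosing by RT-PCR, 6-FAM labelling and capillary electrophoresis; gain of signal versus DMSO.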
In the case of `CON(C)C(=O)Nc1ccc(Cl)c(Cl)c1`, the result was inactive.

`CCCN(CCC)c1c([N+](=O)[O-])cc(S(N)(=O)=O)cc1[N+](=O)[O-]`: the AC50 was 8.29 µM (active).

As for `C=CC1(C)OC(=O)N(c2cc(Cl)cc(Cl)c2)C1=O` (configuration not stated), the AC50 is 134 µM (active).

As to `CCCCNC(=O)OCC#CI`, the compound was called inactive.

Turning to `CC(C)(C)c1ccc(CSc2cnn(C(C)(C)C)c(=O)c2Cl)cc1`, the outcome was inactive.

Turning to `CC(C)Oc1cc(-n2nc(C(C)(C)C)oc2=O)c(Cl)cc1Cl`, the compound was classed as inactive.

Take `CCCCC(CC)COC(=O)c1ccccc1C(=O)OCC(CC)CCCC` (configuration not stated): the AC50 is 47.8 µM (active).

Turning to `CO/C=C(/C(=O)OC)c1ccccc1Oc1cc(Oc2ccccc2C#N)ncn1`, the result was inactive.

As to `COP(=S)(OC)Oc1nc(Cl)c(Cl)cc1Cl`, the result was inactive.

As to `C#CCOS(=O)OC1CCCCC1Oc1ccc(C(C)(C)C)cc1` (configuration not stated), the compound was classed as inactive.

For the compound `COC(=O)N(OC)c1ccccc1COc1ccn(-c2ccc(Cl)cc2)n1`, the call was inactive.

Consider `CCCC1COC(Cn2cncn2)(c2ccc(Cl)cc2Cl)O1` (configuration not stated), for which the result was inactive.

Turning to `CCCCOC(=O)c1ccccc1C(=O)OCCCC`, the call was inactive.
